Pf growth 96h: P. falciparum growth inhibition at 96 hours. P. falciparum luciferase reporter growth, 96 h. Potency, µM (series often up to 28.7 µM), for the others: top-dose activity change, negative = inhibition, hits mostly inhibitors. 320,000 compounds, 6.9% hits; further: potency means the concentration at half of the fitted maximal effect; on the % scale 0 is the no-effect control and ±100 the full control effect
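Delayed-death screen, second-generation endpoint: infected erythrocytes, 2% hematocrit, 0.05% parasitemia final; 96 hours at 37 C, 5% CO2; luciferase detection reagent; luminescence decrease equals reduced growth.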
NS1 function inh: inhibitors of influenza NS1 protein function. AID 2326. 270,000 compounds, 0.4% hits. Potency, µM (titrated, usually from 46.1 µM), for inactives: at the top dose activity, positive = more growth; calls by dose curve; further: potency means the concentration at half of the fitted maximal effect; actives are rising curves; nearly all actives have a fitted effect of over 50% in size
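OD600 was taken as the measure of yeast growth restored by compound in an NS1-expressing S. cerevisiae strain. Cells had been washed out of glucose medium and diluted 1:100 into galactose -URA medium, pH 6.0.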
Shiga inhibitor: Shiga toxin inhibition | Vero cells, Shiga toxin protein synthesis inhibition reporter | inhibition, % at 38.7 µM | 290,000 compounds, 9.2% hits | AID 2315; in the data active means inhibition mostly above about 28%, no sharp cut-off; inactive means mostly below about 43%; further: 0% is about no effect
CHX counter: affects cycloheximide protein synthesis inhibition readout, counter-screen; AID 2314; 300,000 compounds, 12% hits; cell reporter, cycloheximide protein synthesis inhibition counterscreen; max response, %; in the data active means max response mostly above about 13%, no sharp cut-off; inactive means mostly below about 14%; further: read at 38.3 µM for the half of the compounds with a filed dose; 0% is about no effect
Pf growth 48h: inhibits P. falciparum growth in the first generation, 48 h; AID 504832; 310,000 compounds, 5.9% hits; P. falciparum luciferase growth in erythrocytes, 48 h; Potency, µM (series often up to 28.7 µM), inactives show at the top dose activity change, negative = inhibition, most hits filed as inhibitors; further: potency means the concentration at half of the fitted maximal effect; on the % scale 0 is the no-effect control and ±100 the full control effect
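Luminescence readout; reporter = integrated firefly luciferase in P. falciparum. RBC culture at 2% hematocrit, 0.1% parasitemia final, 37 C/5% CO2; decreased signal taken as growth inhibition.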
Starred values were filed as active, the others as inactive; i = inactive; u = inconclusive; x = no result shown; [ ] = dose if it differs, or a comment. This is a sample that favours compounds with a hit; in the whole collection about 21% have one here. Unless noted, the call rests on the fitted dose curve; in most records, active means well fitted inhibition curve with a large enough effect; inconclusive means small, poorly fitted or top-dose-only effect, or another doubt; inactive means no such curve, though single readings can be large or run the other way.

SMILES	Pf growth 96h	NS1 function inh	Shiga inhibitor	CHX counter	Pf growth 48h
COc1ccccc1C(=O)N(Cc1ccc(Cl)cc1)C1CCS(=O)(=O)C1 (centres undefined)	12µM*	0%	-6	-4	-7%
CN(C)c1ccc(N=Nc2ccccc2C(=O)OCC(=O)N2CCCC2)cc1	13µM*	6%	11	2	u
CCc1c(C)nc2cc(-c3cc(OC)cc(OC)c3)nn2c1N1CCCC1	x	-56%	-10	-4	u
Cc1ccc(NC(=O)c2ccccc2NS(=O)(=O)c2ccc(F)cc2)cc1S(=O)(=O)N1CCCCC1	12µM*	25%	-2	-1	13µM*
COc1ccc(N2CCN(C(=O)c3cc(C)on3)CC2)cc1	u	7%	1	-3	1%
CSc1ccccc1C(=O)N1CCc2ccccc2C1	32%	x	46	16*	8%[5.75 µM]
CC1=NN(c2ccccc2)C(=O)C1(C)[N+](=O)[O-] (centres undefined)	-10%	11%	1	-4	-15%
O=C(Nc1ccccc1)Nc1cccc(Cl)c1	u	-174%	107*	56*	x
COc1cc(C2=Nc3ccc(Br)cc3C(c3ccccc3)N2CC(=O)NN)cc(OC)c1OC (centres undefined)	u	18%	8	-1	8.3µM*
O=C(Nc1nc(-c2ccccn2)cs1)c1ccc2c(c1)OCCO2	u	9%	62*	44*	220%
CC1=CC(=O)N(c2cccc(C(F)(F)F)c2)C1c1ccc(Cl)cc1 (centres undefined)	u	-68%	9	-5	8.3µM*
CC1CCCC(NC(=O)COC(=O)c2cc(S(=O)(=O)N3CCCCC3)ccc2N2CCOCC2)C1C (centres undefined)	5.2µM*	14%	-12	-3	x
O=C1CC2(CCCC2)C(=O)N1c1ccc(S(=O)(=O)NCC2CC2)cc1Cl	-11%	-3%	-8	-1	-2%
CCC1=NN(C(=O)c2ccc(C)cc2)C(O)(c2ccc(Br)cc2)C1 (centres undefined)	13µM*	-15%	44*	39*	11%
CC1CC1C(=O)OCc1cc(=O)n2cc(Br)ccc2n1 (centres undefined)	33%	-9%	117	29*	71%
O=C(COC(=O)CNC(=O)c1ccc(Cl)cc1Cl)NCC1CCCO1 (centres undefined)	20%	x	x	x	34%
CCOc1ccc(N2C(=O)CC(N(CCc3ccc(OC)cc3)C(=O)/C=C/C(=O)O)C2=O)cc1 (centres undefined)	u	3%	-4	-3	18%
CNC(=O)c1sc(-c2cccs2)nc1C	54%	x	34	36*	24%
CCN(CC)CCN(Cc1cc2cc(C)ccc2[nH]c1=O)C(=S)NCc1ccco1	u	24%	-2	6	6.6µM*
O=c1c(-c2ccnn2-c2cccc(Cl)c2)cnc2n1CCS2	x	6%	-16	11	-6%
COc1ccc(C)cc1N(C(=O)c1ccc(C#N)cc1)C1=NC(C)(C)CS1	-10%	-2%	4	1	-15%
CCOCc1c(C(=O)Nc2ccc3nc(N4CCOCC4)sc3c2)oc2ccccc12	u	x	x	x	15µM*
CCOC(=O)N1CCN(C(=O)CN(C2CCCCC2)S(=O)(=O)c2c(C)cc(C)cc2C)CC1	10µM*	-11%	-11	5	x
O=C(c1cc(-c2cccs2)on1)N1CCc2ccccc2C1	2%	-36%	47*	18	u
CCC(=O)OCC(=O)c1c(N)n(Cc2ccccc2)c(=O)n(C)c1=O	8%	10%	-5	-2	u
SMILES	Pf growth 96h	NS1 function inh	Shiga inhibitor	CHX counter	Pf growth 48h
O=C(O)c1cc(-c2ccc(Cl)cc2)n(-c2ccc(F)cc2)n1	u	16%	6	5	-16%
Cc1ccc(NC(=O)CN(C)C(=O)Cc2ccc(Cl)cc2Cl)cc1	u	9%	1	6	u
CCOC(=O)C1(Cc2ccccc2)CCCN(Cc2cnn(CC)c2)C1 (centres undefined)	-30%	1%	-6	1	14%
CCC(CC)C(=O)Nc1nnc(SCC(=O)NC(C)(C)C)s1	29%	x	4	-1	-7%
Cc1cc(O)ccc1NC(=O)CCN1C(=O)c2ccc([N+](=O)[O-])cc2C1=O	-3%	24%	8	4	-3%
Cc1cccc(-c2nc3c(c(SCC(=O)N4CCOCC4)n2)Cc2c(CO)cnc(C)c2O3)c1	59%	18%	22	5	5.9µM*
O=C(Nc1ccc(N2CCCCC2)cc1)c1ccccc1	x	0%	88*	22	-70%
CSCC[C@H](NC(=O)Nc1ccc(Oc2ccccc2)cc1)C(=O)O	u	1%	13	5	119%
CCc1nnc(NC(=O)NC(C)(C)C)s1	34%	-3%	95	24*	x
O=c1[nH]c(C2CCN(S(=O)(=O)c3ccc([N+](=O)[O-])cc3)CC2)nc2c1nnn2Cc1ccccc1	0.15µM*	3%	-3	-6	5.2µM*
COc1ccc(-n2ncc3c(NCC(C)C)ncnc32)cc1	25%	-11%	19	15	108%
O=C(c1ccccc1)N(Cc1ccccc1)c1ccccn1	-29%	0%	-5	-6	-1%
CCc1ccccc1NC(=O)Nc1ccc2c(c1)OCO2	-21%	0%	27	35*	71%
Cc1cccc(OCC(=O)Nc2ccccc2-c2ccccc2)c1	0%	9%	0	-1	3%
Fc1ccccc1/C=C/c1ccc2ccccc2n1	u	-15%	72*	51	33%
Cc1ccc(C)c2c(N)c3c(nc12)CCCCC3 (tested in a mixture with another compound)	u	x	-13	-2	u
CC(CS(=O)(=O)c1ccccc1[N+](=O)[O-])N1CCOCC1 (centres undefined)	19%	x	-7	12	12µM*
CC(=O)c1cccc(N(CC(=O)NC2CCCCC2)C(=O)CNC(=O)c2cccs2)c1	13%	12%	-8	0	-7%
Nc1nnc(N2CCc3ccccc32)s1	u	-24%	57*	27*	7%
N#CC1=C2SCN(c3ccccc3)CN2C(=O)CC1c1ccccc1Cl (centres undefined)	u	-26%	23	9	x
O=C(NNC(=O)C1CCC1)c1ccc(Cl)cc1	15%	18%	-5	-1	28%
CN1CCc2c(sc(NC(=O)Cc3ccc(F)cc3)c2C(N)=O)C1	12%	-10%	-5	7	18%
Cc1ccccc1-n1nc2c(c1NC(=O)c1c(-c3ccccc3Cl)noc1C)CSC2	u	7%	-6	-9	12µM*
CSc1ccccc1NC(=O)c1cc2ncc(Br)cn2n1	20%	0%	94*	18*	63%
